Assay [1] relates to XIP peptide (Xip251-270) binding. As to the kind of experiment: XIP fragment 251-270 binding compounds – biochemical, small-molecule microarray, fluorescence 635/667 nm, 0.1 µg/mL protein, primary screen (AID 1182). The conditions noted are these: fluorescent protein binding, 635 nm, higher = more signal, called active from +8 up or from −8 down.
The subject of another assay is XIP peptide (Xip251-270). The assay can be described thus: compounds binding XIP fragment 251-270 – biochemical, small-molecule microarray, fluorescence 635/667 nm, 0.5 µg/mL protein, primary screen (AID 1183). The conditions noted are these: fluorescence 635 nm, higher = more signal.
Assay [2] in a line: blood-stage malaria parasite viability loss – strain 3D7, DAPI fluorescence, 100 nL, primary screen (AID 1184).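 Note: parasites grown inside human red blood cells in medium with human serum.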 Conditions: P. falciparum 3D7 growth, 3 d, higher = more signal.
In assay [3] the target is Homeobox protein Hox-A13 (Mus musculus) (UniProt Q62424). The assay can be described thus: disruptors of Hoxa13 oligonucleotide interaction – biochemical, fluorescence polarization, labeled oligonucleotide, primary screen (AID 1185). The conditions noted are these: Hoxa13:DNA binding, 15 min, higher = more signal, called active from +8 up or from −8 down.
Chain of Homeobox protein Hox-A13 (Mus musculus) (Q62424 whole entry, looked up): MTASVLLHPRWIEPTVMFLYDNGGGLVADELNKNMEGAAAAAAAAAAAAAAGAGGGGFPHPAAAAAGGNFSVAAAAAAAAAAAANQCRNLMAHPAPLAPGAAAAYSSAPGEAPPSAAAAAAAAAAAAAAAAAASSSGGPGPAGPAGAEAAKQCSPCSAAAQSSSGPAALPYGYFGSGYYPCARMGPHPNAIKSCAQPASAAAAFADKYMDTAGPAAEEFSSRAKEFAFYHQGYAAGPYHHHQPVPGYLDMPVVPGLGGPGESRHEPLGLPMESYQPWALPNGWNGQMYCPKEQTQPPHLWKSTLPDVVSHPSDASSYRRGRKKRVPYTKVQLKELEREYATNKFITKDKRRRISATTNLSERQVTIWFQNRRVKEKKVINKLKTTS
Assay [4] can be described thus: blockers of DNA damage checkpoint Chk1 activation – imaging, HeLa, hydroxyurea, phospho-Chk1 antibody, percent positive cells, primary screen (AID 1186). The conditions noted are these: hydroxyurea-induced phospho-Chk1 immunofluorescence imaging, higher = more signal.
A short description of assay [5]: blockers of DNA damage checkpoint Chk1 activation – imaging, HeLa, hydroxyurea, phospho-Chk1 nuclear intensity, primary screen (AID 1187). Conditions: hydroxyurea-induced phospho-Chk1 immunofluorescence imaging, higher = more signal.

Each structure is given as a SMILES string. Active and inactive are the calls of the source. Unless noted, the rule behind the calls is not given here.

In the case of `CCOC(=O)C1=CC[C@@H](c2ccccc2)N(S(=O)(=O)c2ccc(C)cc2)[C@H]1C#N`, the values for the composite z-score (in assay [1]; in the assay on XIP peptide (Xip251-270)) were 0.452 (inactive) and 0.839, respectively. The z-score in assay [2] is -0.712; in assay [3], -3.58 (inactive); in assay [4], 0.584 (inactive); in assay [5], 0.373 (inactive).

With `C=CCNC(=O)[C@@H]1[C@H]2C(=O)O[C@H](c3ccccc3)[C@H](c3ccccc3)N2[C@H](c2ccccc2OCCO)[C@@]12C(=O)N(C(=O)OCCOC)c1ccc(C#CCCO)cc12`, the composite z-score was 0.397 (inactive) in assay [1] and 0.683 in the assay on XIP peptide (Xip251-270). The z-score is -2.09 in assay [2], -1.71 (inactive) in assay [3], -0.37 (inactive) in assay [4] and -0.538 (inactive) in assay [5].

With `CCCCCCc1nc(-c2ccc(OC)nc2)cc2c1[Si](C(C)C)(C(C)C)OC2`, the composite z-score was -0.0275 (inactive) in assay [1] and -0.019 in the assay with XIP peptide (Xip251-270). The z-score in assay [2] is -1.99; in assay [3], -3.55 (inactive); in assay [4], -0.0362 (inactive); in assay [5], 0.237 (inactive).

Turning to `C#CCN(C/C=C/c1ccccc1)[C@H](CO[Si](C)(C)C(C)(C)C)c1ccccc1`, the composite z-score in assay [1] was 0.141 (inactive); in the assay with XIP peptide (Xip251-270) it was 0.0247. The z-score was -0.775 in assay [2], -0.229 (inactive) in assay [3], 0.229 (inactive) in assay [4] and -0.274 (inactive) in assay [5].

`O=C1O[C@H](c2ccccc2)[C@H](c2ccccc2)N2[C@H]1[C@@H](C(=O)NC[C@H](O)c1ccccc1)[C@]1(C(=O)Nc3ccc(C#CCCO)cc31)[C@H]2c1ccccc1OCCO`: the figures for the composite z-score (in assay [1]; in the assay on XIP peptide (Xip251-270)) were 0.419 (inactive) and 0.693, respectively. Besides, the z-score in assay [2] was -1.4; in assay [3], -4 (inactive); in assay [4], 0.125 (inactive); in assay [5], 0.46 (inactive).

Regarding `N[C@@H](Cc1ccccc1)Cn1cc(C2(O)CCCCC2)nn1`, the composite z-score was -0.0563 (inactive) in assay [1] and 0.0069 with XIP peptide (Xip251-270). Besides, the z-score in assay [2] is 0.493; in assay [3], -3.59 (inactive); in assay [4], 0.43 (inactive); in assay [5], 0.426 (inactive).

Consider `C=CCC(OC(C)=O)[C@@H]1[C@@H](N(Cc2ccc(-c3cccc(C(F)(F)F)c3)o2)C(=O)c2cccc3ccccc23)c2cc(OCCCO)ccc2N1C(=O)c1ccc2ccccc2c1` (some centres not stated), for which the composite z-score in assay [1] was 0.184 (inactive); in the assay on XIP peptide (Xip251-270), -0.563. For the same molecule, the z-score in assay [2] was -2.73; in assay [3], -2.32 (inactive); in assay [4], -0.675 (inactive); in assay [5] it was -0.36 (inactive).

Turning to `C=CCC(OC(C)=O)[C@@H]1[C@@H](N(Cc2ccc(-c3cccc(C(F)(F)F)c3)o2)C(=O)Cc2ccc(F)cc2)c2cc(OCCCO)ccc2N1C(=O)c1ccc2ccccc2n1` (some centres not stated), the composite z-score was -0.384 (inactive) in assay [1] and -0.904 in the assay with XIP peptide (Xip251-270). Also, the z-score in assay [2] was 0.587; in assay [3], -2.08 (inactive); in assay [4], 0.918 (inactive); in assay [5], 0.64 (inactive).

Turning to `C=CC[C@]1(C(=O)NCc2ccccc2)COC(c2ccc(OCCCO)cc2)=N1`, the composite z-score was -0.398 (inactive) in assay [1] and 0.779 with XIP peptide (Xip251-270). For the same molecule, the z-score is -0.823 in assay [2], -4.86 (inactive) in assay [3], -0.059 (inactive) in assay [4] and -0.0405 (inactive) in assay [5].

For the molecule `COc1ccc(CCNC(=O)[C@@]2(Sc3ccc(C)cc3)CC(=O)N(C(C)C)[C@@H]2c2ccc(CO)cc2)cc1`, the values for the composite z-score (in assay [1]; in the assay on XIP peptide (Xip251-270)) were 0.117 (inactive) and 0.66, respectively. For the same molecule, the z-score is -0.302 in assay [2], -3.28 (inactive) in assay [3], 0.0372 (inactive) in assay [4] and -0.0512 (inactive) in assay [5].

With `C=CC[C@@]12N=C(c3ccc(OCCCO)cc3)O[C@@H]1c1ccccc1N(Cc1ccccc1)C2=O`, the composite z-score in assay [1] is 0.799 (inactive); in the assay on XIP peptide (Xip251-270), 0.797. Besides, the z-score in assay [2] was -2.42; in assay [3], -2.23 (inactive); in assay [4] it was 0.0198 (inactive); in assay [5], 0.552 (inactive).

For the molecule `CCOC(=O)C1=CC[C@@H](c2ccc(F)cc2)N(S(=O)(=O)c2ccc(C)cc2)[C@H]1c1ccc([N+](=O)[O-])cc1`, the composite z-score in assay [1] was 0.1 (inactive); with XIP peptide (Xip251-270), 0.559. Also, the z-score is -1.8 in assay [2], 0.532 (inactive) in assay [3], 0.355 (inactive) in assay [4] and 0.593 (inactive) in assay [5].

For the molecule `[N-]=[N+]=NCc1ccccc1[C@H]1OC(c2ccc(OCCCO)cc2)=N[C@@]1(Cc1ccccc1)C(=O)N1CCOCC1`, the composite z-score in assay [1] is 0.0472 (inactive); in the assay on XIP peptide (Xip251-270), 0.667. The z-score was -2.62 in assay [2], -3.37 (inactive) in assay [3], -0.11 (inactive) in assay [4] and -0.185 (inactive) in assay [5].

`COc1ccc([Si](C)(C)[C@@H]2[C@@H](CCO)O[C@]3(C(=O)N(Cc4ccccc4)c4ccc(N5C(=O)c6ccccc6Oc6ccccc65)cc43)[C@H]2C)cc1`: the composite z-score in assay [1] is 0.664 (inactive); with XIP peptide (Xip251-270), 0.299. For the same molecule, the z-score in assay [2] was -0.119; in assay [3], -1.08 (inactive); in assay [4] it was -0.83 (inactive); in assay [5], -0.253 (inactive).

Consider `COC(=O)[C@@]1(Cc2ccc(F)cc2)[C@H]2c3cc(C(=O)N(C)C)n(CCO)c3C[C@H]2CN1C(=O)c1ccccc1`, for which the values for the composite z-score (in assay [1]; in the assay with XIP peptide (Xip251-270)) were 1.79 (inactive) and 0.39, respectively. In addition, the z-score was 0.196 in assay [2], -4.71 (inactive) in assay [3], -0.0514 (inactive) in assay [4] and 0.138 (inactive) in assay [5].

For `COCCOC(=O)N1C(=O)[C@@]2(c3cc(C#CCC(C(=O)OC)C(=O)OC)ccc31)[C@H](C(=O)N1CCCCCCC1)[C@H]1C(=O)O[C@H](c3ccccc3)[C@H](c3ccccc3)N1[C@@H]2c1ccccc1OCCO`, the composite z-score in assay [1] is 2.48 (inactive); in the assay on XIP peptide (Xip251-270), 0.483. For the same molecule, the z-score is -2.4 in assay [2], 4.77 (inactive) in assay [3], 0.122 (inactive) in assay [4] and 0.0392 (inactive) in assay [5].

Turning to `COCCOC(=O)N1C(=O)[C@@]2(c3cc(C#CC4(O)CCCCCC4)ccc31)[C@H](c1ccc(OCCO)cc1)N1[C@H](c3ccccc3)[C@H](c3ccccc3)OC(=O)[C@H]1[C@@H]2C(N)=O`, the results for the composite z-score (in assay [1]; with XIP peptide (Xip251-270)) were 0.539 (inactive) and 0.849, respectively. For the same molecule, the z-score was -2.02 in assay [2], -1.87 (inactive) in assay [3], -0.0641 (inactive) in assay [4] and -0.215 (inactive) in assay [5].

The record behind these values is PubChem BioAssay.
